Screening results: PubChem BioAssay, National Center for Advancing Translational Sciences (NCATS)
IL-1B inflam inh: blocks inflammasome-driven IL-1 beta release; activity change, % at 57.5 µM; actives 4.7% (n = 360,000); THP-1 LPS/ATP IL-1B secretion, AlphaLISA, 16 h; stronger effect = lower value; in the data active = activity change below about -50%; inconclusive = mostly about -30% to -49%; also: % is scaled to controls: 0 for no effect and ±100 for the full control effect
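THP-1 cells pretreated 1 hr with compounds (up to 57.5 uM final), then stimulated with LPS (250 ng/mL final) plus ATP (1.25 mM final); secreted IL-1B measured by AlphaLISA after 16 hr, decreased signal indicating inhibition.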
TDP1 cell noCPT: qHTS for Inhibitors of human tyrosyl-DNA phosphodiesterase 1 (TDP1): qHTS in cells in absence of CPT; DT40 Tdp1-/- hTDP1 cells, no CPT, ATP luminescence, 48 h; Potency, µM (doses to about 46.2 µM), for inactives: at the top dose activity change, negative = growth inhibition, most hits filed as inhibitors; actives 15% (n = 420,000); AID 686978, 2013; also: potency is read from the fitted curve at half-maximal effect; % is scaled to controls: 0 for no effect and ±100 for the full control effect; nearly all actives have a fitted effect of over 55% in size
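Readout: luminescence from CellTiter-Glo after 30 min in the dark at RT. Cells: DT40 Tdp1-/- with stable hTDP1, 400/well. Exposure: compounds alone, ≥48 hr, 37 °C.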
D3 ag: agonists of human D3 dopamine receptor. P35462. D3R DiscoveRx beta-arrestin cells, luminescence, 90 min. max activation, %. actives 0.58% (n = 410,000); in the data active = max activation above about 30%; also: 0% is about no effect
Target sequence (P35462 whole entry, looked up): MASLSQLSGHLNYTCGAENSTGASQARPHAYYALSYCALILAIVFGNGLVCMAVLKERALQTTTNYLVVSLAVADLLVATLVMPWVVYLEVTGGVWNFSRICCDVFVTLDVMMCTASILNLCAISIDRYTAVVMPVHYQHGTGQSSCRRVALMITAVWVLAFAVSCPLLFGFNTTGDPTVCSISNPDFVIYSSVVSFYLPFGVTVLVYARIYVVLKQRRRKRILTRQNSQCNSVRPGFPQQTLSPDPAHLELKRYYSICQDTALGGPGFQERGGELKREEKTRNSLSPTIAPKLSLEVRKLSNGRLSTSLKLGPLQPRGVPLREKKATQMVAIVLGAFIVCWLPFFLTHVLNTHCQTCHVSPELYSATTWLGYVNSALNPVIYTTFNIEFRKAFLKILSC
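Agonist-mode cell screen: cells plated at 1500/well and incubated overnight at 37 °C, then exposed to library compounds for 90 min at 37 °C. Detection reagent was added for 30–60 min at room temperature, and luminescence was read.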
TDP1 cell CPT: DT40-hTDP1 cell growth loss with CPT; chicken DT40 Tdp1-/-;hTDP1 cells + 20 nM CPT, ATP luminescence, 48 h; Potency, µM (top dose mostly 46.2 µM), inactives show at the top dose activity change, negative = growth inhibition, usual class: inhibitors; actives 12% (n = 420,000); AID 686979; also: potency is read from the fitted curve at half-maximal effect; % is scaled to controls: 0 for no effect and ±100 for the full control effect; nearly all actives have a fitted effect of over 55% in size
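Chicken DT40 Tdp1-/- cells stably complemented with human TDP1 were seeded at 400 cells/well in medium containing 20 nM camptothecin, exposed to pin-transferred compounds, and grown at 37 °C for at least 48 hr. Viability was read as ATP luminescence.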
ClpP mod: qHTS Assay for Activators of ClpP | Potency, µM (top dose mostly 57.5 µM), without a hit: top-dose activity change, negative = active | ATP-dependent Clp protease proteolytic subunit (Bacillus subtilis (strain 168)), P80244 | purified B. subtilis ClpP, FRET peptide cleavage, 20 min | AID 651965, 2013 | actives 1.9% (n = 340,000); active = well fitted falling curve with a large enough effect; inconclusive = small, poorly fitted or top-dose-only effect; inactive = no such curve, though single readings can be large or run the other way; also: potency is read from the fitted curve at half-maximal effect; the source files actives as falling curves though it sought activators and does not explain the sign; nearly all actives have a fitted effect of over 65% in size
Target sequence (P80244 whole entry, looked up): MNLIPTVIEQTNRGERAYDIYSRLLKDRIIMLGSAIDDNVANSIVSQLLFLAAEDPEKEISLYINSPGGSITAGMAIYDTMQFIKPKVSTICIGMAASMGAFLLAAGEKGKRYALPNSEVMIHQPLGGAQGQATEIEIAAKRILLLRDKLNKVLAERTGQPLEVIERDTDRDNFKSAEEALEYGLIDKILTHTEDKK
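FRET quenching reversal measured ClpP activation: 10 microg/mL B. subtilis ClpP at pH 8 with the FRET-FV decapeptide, read at 430 nm after 320 nm excitation. The 20-min minus 0-min signal was scaled between DMSO/no-enzyme wells and ADEP (5.8 microM final).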
DRD3 antagonist: D3 dopamine receptor (human) antagonism; max response, negative = inhibition, %; AID 652054; P35462; actives 2.5% (n = 360,000); D3R cells, DiscoveRx beta-arrestin luminescence, antagonist mode; stronger effect = lower value; in the data active = max response below about -50%; inconclusive = no clear call, values can overlap the other calls; also: % is scaled to controls: 0 for no effect and ±100 for the full control effect
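Cells expressing the human receptor were seeded at 1500 cells/well, incubated overnight at 37 degrees C in 5% CO2, then exposed to library compounds with dopamine controls for 90 minutes at 37 degrees C before luminescent detection.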
Numbers without * were called inactive; ? = inconclusive; nt = no result given; ! = not active in a repeat; [ ] = another dose, or the depositor's remark. Compounds with a hit are over-represented: about 21% of the library has one in this group of screens. Unless noted, calls follow the shape of the dose curve; as a rule, active = well fitted inhibition curve with a large enough effect; inconclusive = small, poorly fitted or top-dose-only effect; inactive = flat fitted curve, though single readings scatter.

SMILES	IL-1B inflam inh	TDP1 cell noCPT	D3 ag	TDP1 cell CPT	ClpP mod	DRD3 antagonist
O=C(Nc1ccc(N2CCOCC2)c(Cl)c1)c1cc(F)c(F)cc1Cl	-58*	?	1	?	0%	14
Cc1cc(Br)cc(Cl)c1OCC(=O)N1CCN(C(=O)c2ccco2)CC1	3	-15%	-2	-19%	1%	-1
Cc1cc(C(=O)NCCCN2CCN(c3cc(Cl)ccc3C)CC2)n(-c2ccccc2)n1	-9	?	-12	10µM*	-2%	-65*
CCc1ccc(-c2cn3c(n2)sc2cc(C(=O)NCCCc4ccccc4)ccc23)cc1	nt	-2%	11	-22%	?	nt
O=C(CN1C(=O)CCSc2ccc(S(=O)(=O)N3CCCC3)cc21)NCc1ccccc1Cl	-10	18%	1	1%	-3%	-13
COc1ccc(S(=O)(=O)Nc2ccc3c(c2)sc(=O)n3C)cc1Cl	nt	18µM*	-4	23µM*	-4%	nt
CCC(=O)c1cn(CC(=O)Nc2ccc(F)cc2)c2ccccc12	10	-2%	-3	-8%	0%	-9
CC(=O)Nc1ccc(C(=O)N2CCCC(c3nc(SCc4ccccn4)ncc3C)C2)cc1 (centres undefined)	nt	-5%	nt	17%[9.04 µM]	nt	nt
Cc1ccc(C(=O)CCS(=O)(=O)c2ccc(F)cc2)cc1	-28	2.9µM*	-7	4.6µM*	-1%	-10
CCCCc1c(-c2ccccc2OC)ncn1CCc1ccc(Cl)cc1	?	21µM*	-15	?	-3%	-4
COc1ccc(-c2nc3ccc(NC(C)=O)cc3c(=O)n2Cc2ccccc2)cc1COc1ccc(NC(C)=O)cc1	nt	11µM*	nt	?	4%	nt
Cn1c(=O)c2c(nc(N3CCCCCC3)n2Cc2cccc3ccccc23)n(C)c1=O	11	26µM*	-10	?	-1%	-25
O=c1[nH]c(-c2ccccn2)nc2sc(-c3ccccc3)cc12	-102*	2.1µM*	-11	2.3µM*	nt	?
O=C(CN(C(=O)CCC(=O)Nc1ccccn1)C1CCCC1)NCc1ccccc1	-1	-15%	6	4%	nt	0
CSCCC(NC(=O)COc1ccccc1)C(=O)NCCOc1ccc(C)cc1 (centres undefined)	-1	-6%	-1	-18%	-2%	-14
Cc1ccc(C2CC(c3ccccc3Cl)n3nc(N)nc3N2)cc1 (centres undefined)	?	?	-2	21µM*	-5%	-15
OC(CNCCc1ccccc1)COc1ccc(OCC(O)CNCCc2ccccc2)cc1 (centres undefined)	-91*	16µM*	-20	-92%	nt	-52*
Cc1ccc(N(Cc2cccs2)C(=O)COc2ccccc2[N+](=O)[O-])cc1	nt	23µM*	-6	21µM*	-1%	nt
CSc1ccccc1OCc1cc(C(=O)N2CCNC(=O)C2)no1	-3	-24%	-10	-20%	-5%	-4
Cc1ccc(-n2nc(CO)c(C(=O)NCCO)n2)cc1	nt	-12%	12	4%	8.9µM*	nt
CC(C)c1ccc(NC(=O)C2(C)Cc3c(-c4ccc(C(N)=O)cc4)ccnc3O2)cc1 (centres undefined)	9	16µM*	-18	16µM*	-2%	-54*
COc1cc(NC(=O)c2sc3nc(C)nc(N4CCOCC4)c3c2C)cc(OC)c1OC	?	12µM*	34*	21µM*	0%	43
CCN(CC)S(=O)(=O)c1nnc(NC(=O)c2ccc(C)cc2)s1	nt	?	-14	-16%	-4%	nt
COc1ccc(-n2c(N)c(C(=O)NCc3ccco3)c3nc4ccccc4nc32)c(OC)c1	-18	?	-10	23µM*	11µM*	-5
COc1cccc(CNC(=O)CN(C)S(=O)(=O)c2ccc3[nH]c4c(c3c2)CCCC4)c1	nt	?	-17	?	-2%	nt
SMILES	IL-1B inflam inh	TDP1 cell noCPT	D3 ag	TDP1 cell CPT	ClpP mod	DRD3 antagonist
Fc1cc(F)cc(-c2c(-c3ccccc3)ncc3ccc(F)cc23)c1	39	7.3µM*	-16	13µM*	-3%	-19
O=S(=O)(NCc1csc(-c2ccccc2)n1)c1ccccc1	nt	-20%	-10	2%	-3%	nt
Cn1c(=O)n(C)c2cc(S(=O)(=O)Nc3ccccc3)ccc21	-15	?	21	-16%	nt	1
CCc1nc2c(OCCC3CCCCC3)cccn2c1N(C=O)Cc1ccccc1	-26	?	-7	16µM*	-5%	-5
CCC(=O)Nc1ccc(C2C(=O)c3ccccc3C2=O)cc1	-3	21µM*	-9	16µM*	nt	-23
CN=c1scc(-c2cccs2)n1/N=C/c1ccccc1O	-3	23µM*	3	?	1%	28
Cc1cc(N2CCC(C(=O)Nc3ccc(F)cc3F)CC2)n2nc(C)c(-c3ccc(Cl)cc3)c2n1	nt	?	7	?	?	nt
CCOc1ccc(S(=O)(=O)N2CCN(CC)CC2)cc1NC(=O)c1ccccc1F	-23	?	2	-5%	nt	-11
CCCCN(C(=O)C1CC(=O)N(CCc2ccc(OC)c(OC)c2)C1)c1c(N)n(CCCC)c(=O)[nH]c1=O (centres undefined)	15	-4%	-13	14%	nt	-9
CCOC(=O)C1CCCN(S(=O)(=O)c2cc(OCC(=O)NC3CCCCC3)c(C)cc2Cl)C1 (centres undefined)	-7	18µM*	2	18µM*	-2%	-7
O=[N+]([O-])c1cccc(S(=O)(=O)NCc2ccncc2)c1	57	2.3µM*	13	2.3µM*	nt	-13
COc1cc(O)c(C(CCN2CCOCC2)c2ccc(N(C)C)cc2)c(OC)c1 (centres undefined)	-13	?	-11	15µM*	0%	-18
O=C1CCCc2ccccc2N1Cc1cccc(F)c1	25	12µM*	-3	15µM*	0%	5
O=C(Cn1nc(-c2ccccc2)c2ccccc2c1=O)NCCO	-3	3%	2	10%	4%	15
C=CCN1CCCC1CNC(=O)c1cc(S(N)(=O)=O)cc(OC)c1OC (centres undefined)	nt	-6%	-19	-1%	nt	nt
c1ccc(N2CCN(c3nc(-c4ccccn4)nc4ccccc34)CC2)cc1	-21	4.6µM*	-11	4.1µM*	1%	-82*
COc1ccccc1-c1nnc(NC(=O)c2ccc(S(=O)(=O)N3CCCC3)cc2)o1	0	9.2µM*	4	23µM*	1%	2
CCNc1nc(NCc2ccccc2)nc(SCC(N)=O)n1	10	?	-11	1%	nt	-5
